Measurements published in PubChem BioAssay.
For part of these data: Results with a measured potency or affinity are listed apart. Activity calls are given as the source filed them. Unless noted, the rule behind the calls is not given here.

Tests used:
[1] = antimalarial activity against Dd2 strain (AID 2302;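 active = growth inhibition above 50% at the single 2 µM test dose, taken to imply half-maximal potency below 2 µM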;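 note: 0% = DMSO untreated growth and 100% = chloroquine plus artemisinin killed control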); details: P. falciparum Dd2 in RBCs, LDH growth readout, 72 h; at 2 µM; stronger effect = higher value
[2] = HepG2 cytotoxicity, primary screen, cytotoxicity control for P. falciparum antimalarial project, cell-based, ATP luminescence (AID 2303;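 active = inhibition above 50%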;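 note: 0% = DMSO wells and 100% = digitonin-killed cells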); details: HepG2 viability, 24-48 h, at 10 µM, stronger effect = higher value
[3] = molecular target: L-lactate dehydrogenase (Plasmodium falciparum (isolate CDC / Honduras)) (UniProt Q27743); test: PfLDH activity inhibition – cell lysate, 3D7 strain, counter-screen for P. falciparum growth inhibition project (AID 2304);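 note: 0% = vehicle and 100% = reference inhibitor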; details: P. falciparum 3D7 crude extract, LDH APAD/NBT absorbance; at 2 µM; stronger effect = higher value
[4] = inhibition of 3D7 malaria parasite growth – strain 3D7 (AID 2306);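 note: 0% = DMSO wells and 100% = chloroquine plus artemisinin control wells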; details: P. falciparum 3D7 erythrocytic growth, LDH absorbance, 72 h; at 2 µM; stronger effect = higher value
[5] = molecular target: Calcium-dependent protein kinase 1 (Plasmodium falciparum (isolate 3D7)) (UniProt P62344); test: PfCDPK1 kinase inhibitors, biochemical, TCAMS library (AID 1159585; cut-off not given, nearly all actives have IC50 up to about 0.98 µM;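 note: inhibitors leave more ATP so luminescence rises with inhibition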); details: recombinant PfCDPK1, Kinase-Glo ATP depletion luminescence
[6] = molecular target: Plasmodium falciparum protein kinase 6 (PK6, PF3D7_1337100) (UniProt Q8IDW1); test: PfPK6 kinase inhibitors, biochemical, TCAMS library (AID 1159586); details: recombinant PfPK6, Kinase-Glo ATP depletion luminescence
[7] = molecular target: Protein kinase 7 (PK7), Plasmodium falciparum 3D7 (PF3D7_0213400) (UniProt Q7YTF7); test: inhibition of Plasmodium PK7 catalytic activity – biochemical, TCAMS antimalarial set, Kinase-Glo luminescence (AID 1159587); details: recombinant PfPK7, Kinase-Glo ATP depletion luminescence
[8] = molecular target: Calcium-dependent protein kinase 4 (Plasmodium falciparum (isolate 3D7)) (UniProt Q8IBS5); test: PfCDPK4 kinase inhibitors, biochemical, TCAMS library (AID 1159588; cut-off not given, nearly all actives have IC50 up to about 0.91 µM); details: recombinant PfCDPK4, Kinase-Glo ATP depletion luminescence
Chain of Calcium-dependent protein kinase 4 (Plasmodium falciparum (isolate 3D7)) (Q8IBS5 whole entry, looked up): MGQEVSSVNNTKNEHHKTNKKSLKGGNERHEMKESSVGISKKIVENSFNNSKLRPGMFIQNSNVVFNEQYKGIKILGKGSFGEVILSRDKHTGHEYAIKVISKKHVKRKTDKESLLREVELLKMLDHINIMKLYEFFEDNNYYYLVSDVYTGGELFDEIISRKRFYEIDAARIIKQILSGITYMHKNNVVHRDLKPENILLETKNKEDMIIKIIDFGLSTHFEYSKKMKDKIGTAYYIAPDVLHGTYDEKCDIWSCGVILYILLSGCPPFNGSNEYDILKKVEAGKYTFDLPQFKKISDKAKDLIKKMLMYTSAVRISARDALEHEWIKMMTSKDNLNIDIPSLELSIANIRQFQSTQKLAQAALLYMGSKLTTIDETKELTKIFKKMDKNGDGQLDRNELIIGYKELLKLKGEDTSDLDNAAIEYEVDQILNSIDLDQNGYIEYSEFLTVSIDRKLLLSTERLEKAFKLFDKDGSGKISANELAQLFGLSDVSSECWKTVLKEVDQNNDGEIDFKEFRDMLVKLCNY

Chain of Calcium-dependent protein kinase 1 (Plasmodium falciparum (isolate 3D7)) (P62344 whole entry, looked up): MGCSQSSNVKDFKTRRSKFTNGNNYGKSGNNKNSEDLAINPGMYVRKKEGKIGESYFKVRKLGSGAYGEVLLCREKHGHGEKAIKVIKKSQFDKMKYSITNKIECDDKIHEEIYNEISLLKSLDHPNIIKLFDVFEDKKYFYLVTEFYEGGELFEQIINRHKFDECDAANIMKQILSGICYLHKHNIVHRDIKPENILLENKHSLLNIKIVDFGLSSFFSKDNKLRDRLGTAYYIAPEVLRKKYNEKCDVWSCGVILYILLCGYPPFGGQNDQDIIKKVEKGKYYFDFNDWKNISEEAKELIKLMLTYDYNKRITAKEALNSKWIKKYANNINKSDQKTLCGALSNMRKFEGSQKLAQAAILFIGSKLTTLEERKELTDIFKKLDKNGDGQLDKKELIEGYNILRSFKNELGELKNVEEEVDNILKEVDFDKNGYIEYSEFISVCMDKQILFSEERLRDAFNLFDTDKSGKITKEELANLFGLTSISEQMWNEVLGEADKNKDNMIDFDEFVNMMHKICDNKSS
Chain of L-lactate dehydrogenase (Plasmodium falciparum (isolate CDC / Honduras)) (Q27743 whole entry, looked up): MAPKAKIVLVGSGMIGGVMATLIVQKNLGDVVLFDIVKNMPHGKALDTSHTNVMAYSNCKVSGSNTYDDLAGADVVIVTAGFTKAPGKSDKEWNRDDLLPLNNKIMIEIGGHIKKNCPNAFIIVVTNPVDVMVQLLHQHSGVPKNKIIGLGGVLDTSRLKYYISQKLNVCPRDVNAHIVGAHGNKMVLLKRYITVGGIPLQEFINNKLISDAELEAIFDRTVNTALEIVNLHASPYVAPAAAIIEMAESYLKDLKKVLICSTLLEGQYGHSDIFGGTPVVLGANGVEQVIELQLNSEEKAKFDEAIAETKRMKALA
Chain of Protein kinase 7 (PK7), Plasmodium falciparum 3D7 (PF3D7_0213400) (Q7YTF7 1-343): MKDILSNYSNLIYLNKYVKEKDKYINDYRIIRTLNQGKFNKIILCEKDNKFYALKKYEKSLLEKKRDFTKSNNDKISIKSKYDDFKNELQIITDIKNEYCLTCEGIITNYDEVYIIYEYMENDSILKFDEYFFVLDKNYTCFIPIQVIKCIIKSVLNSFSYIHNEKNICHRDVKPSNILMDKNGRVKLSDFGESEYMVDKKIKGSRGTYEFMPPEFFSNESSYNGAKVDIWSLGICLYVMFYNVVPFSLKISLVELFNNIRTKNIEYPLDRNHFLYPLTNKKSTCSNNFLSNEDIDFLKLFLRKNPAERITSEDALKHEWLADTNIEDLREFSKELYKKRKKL
Chain of Plasmodium falciparum protein kinase 6 (PK6, PF3D7_1337100) (Q8IDW1 1-305): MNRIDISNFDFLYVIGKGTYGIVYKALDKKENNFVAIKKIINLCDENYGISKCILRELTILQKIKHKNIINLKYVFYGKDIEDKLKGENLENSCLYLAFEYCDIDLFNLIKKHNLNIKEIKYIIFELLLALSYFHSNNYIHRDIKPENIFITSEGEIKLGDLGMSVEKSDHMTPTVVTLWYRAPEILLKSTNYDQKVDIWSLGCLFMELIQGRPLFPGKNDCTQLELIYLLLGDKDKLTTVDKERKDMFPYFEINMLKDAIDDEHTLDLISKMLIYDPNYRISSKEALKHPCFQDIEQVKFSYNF

Cc1ccccc1C1CCN(C2CCC(NC(=O)/C=C/c3ccc(C(F)(F)F)cc3F)CC2)CC1 (configuration not stated)
inactive: inhibition [3] -2% | outcome [5] | outcome [6] | outcome [7] | outcome [8]
active: growth inhibition [1] 58% | inhibition [2] 72% | growth inhibition [4] 99%

O=[N+]([O-])c1ccccc1C=NNc1ccnc2ccc(C(F)(F)F)cc12
inactive: growth inhibition [1] 36% | inhibition [2] 6% | inhibition [3] -3% | outcome [5] | outcome [6] | outcome [7] | outcome [8]
active: growth inhibition [4] 100%

COc1ccc2nccc(N3CCC(NCCNCc4cc5c(cn4)OCCO5)C3)c2n1 (configuration not stated)
active: growth inhibition [4] 99%
inactive: growth inhibition [1] 3% | inhibition [2] 8% | inhibition [3] -3% | outcome [5] | outcome [6] | outcome [7] | outcome [8]

CCOC(=O)CC[C@@H](NC(=O)c1ccc(NCc2ccc3ccc4nc(C)[nH]c(=O)c4c3c2)cc1F)C(=O)N[C@@H](Cc1c[nH]c2ccccc12)C(=O)OCC
inactive: inhibition [2] 45% | inhibition [3] 0% | outcome [5] | outcome [6] | outcome [7] | outcome [8]
active: growth inhibition [1] 77% | growth inhibition [4] 98%

CN1CCC(Oc2ccc(CN3CC[C@H](NC(=O)c4cccc(C#N)c4)C3)c3ccccc23)C1 (some centres not stated)
inactive: growth inhibition [1] 30% | inhibition [2] 10% | inhibition [3] -1% | outcome [5] | outcome [6] | outcome [7] | outcome [8]
active: growth inhibition [4] 97%

CCS[C@@H]1O[C@H](COC(=O)c2ccccc2)[C@H](OC(=O)c2ccccc2)[C@H](OC(=O)c2ccccc2)[C@H]1OC(=O)c1ccccc1
active: growth inhibition [1] 52% | growth inhibition [4] 98%
inactive: inhibition [2] 4% | inhibition [3] 5% | outcome [5] | outcome [6] | outcome [7] | outcome [8]

COc1ccc2ncc(F)c(CCN3CC[C@@H](CNCc4cc5c(cn4)OCS5)C3)c2n1
active: growth inhibition [4] 98%
inactive: growth inhibition [1] 29% | inhibition [2] 3% | inhibition [3] 0% | outcome [5] | outcome [6] | outcome [7] | outcome [8]

CCOC(=O)c1ccc(NC(=O)Nc2ccc(-c3cccc(-c4nc5ccccc5[nH]4)c3)cc2)cc1
active: growth inhibition [1] 99% | inhibition [2] 94% | growth inhibition [4] 101%
inactive: inhibition [3] -4% | outcome [5] | outcome [6] | outcome [7] | outcome [8]

COCCNCc1nc(-c2ccc3c(Nc4ccc(F)c(O)c4)ccnc3c2)cs1
inactive: inhibition [2] -7% | inhibition [3] 6% | outcome [5] | outcome [6] | outcome [7] | outcome [8]
active: growth inhibition [1] 99% | growth inhibition [4] 101%

N#Cc1ccc(NC(=O)NC2CCN(CCCCCNC(=O)/C=C/c3ccc(Cl)c(Cl)c3)CC2)cc1
active: growth inhibition [4] 98%
inactive: growth inhibition [1] 4% | inhibition [2] 15% | inhibition [3] 0% | outcome [5] | outcome [6] | outcome [7] | outcome [8]

CC(C)(C)c1ccc(CNCC(C)(C)c2nc(-c3ccc(Cl)c(O)c3)c(-c3ccnc(N)n3)[nH]2)cc1
active: growth inhibition [1] 54% | growth inhibition [4] 100%
inactive: inhibition [2] 28% | inhibition [3] -7% | outcome [5] | outcome [6] | outcome [7] | outcome [8]

C[C@H](NC(=O)[C@H](Cc1ccccc1)NC(=O)OC(C)(C)C)C(=O)N[C@@H](CC1CCCCC1)C(O)CN (some centres not stated)
active: growth inhibition [1] 64% | growth inhibition [4] 96%
inactive: inhibition [2] -4% | inhibition [3] -5% | outcome [5] | outcome [6] | outcome [7] | outcome [8]

O=C(Nc1ccccc1Cl)c1cc2ccccc2cc1O
inactive: inhibition [2] 2% | inhibition [3] -4% | outcome [5] | outcome [6] | outcome [7] | outcome [8]
active: growth inhibition [1] 72% | growth inhibition [4] 94%

COc1ccc2c(NN=Cc3cccnc3)cc(C)nc2c1
active: growth inhibition [4] 85%
inactive: growth inhibition [1] 12% | inhibition [2] -4% | inhibition [3] -2% | outcome [5] | outcome [6] | outcome [7] | outcome [8]

CC(C)NC(=O)c1cccc(-c2ccc(OCCN3CCCC3c3cc4ccccc4[nH]3)cc2)c1 (configuration not stated)
active: growth inhibition [4] 100%
inactive: growth inhibition [1] 34% | inhibition [2] 25% | inhibition [3] -2% | outcome [5] | outcome [6] | outcome [7] | outcome [8]

Fc1ccc2c(NN=Cc3ccc(Cl)cc3)ccnc2c1
active: growth inhibition [1] 99% | growth inhibition [4] 101%
inactive: inhibition [2] 7% | inhibition [3] -1% | outcome [5] | outcome [6] | outcome [7] | outcome [8]

CCSc1ccccc1CON1C(N)=NC(N)=NC1(C)C
inactive: growth inhibition [1] 10% | inhibition [3] -3% | outcome [5] | outcome [6] | outcome [7] | outcome [8]
active: inhibition [2] 62% | growth inhibition [4] 96%

O=C(Nc1ccc(Cn2ncc(N3CCCNCC3)c(Cl)c2=O)cc1)Nc1cccc(SC(F)(F)F)c1
inactive: growth inhibition [1] 33% | inhibition [2] 12% | inhibition [3] 4% | outcome [5] | outcome [6] | outcome [7] | outcome [8]
active: growth inhibition [4] 92%

CCCCCCc1cc2cc(-c3nc(-c4ccc(OC)cc4)cs3)c(=O)oc2cc1O
active: growth inhibition [1] 93% | growth inhibition [4] 97%
inactive: inhibition [2] 45% | inhibition [3] -6% | outcome [5] | outcome [6] | outcome [7] | outcome [8]

Cc1c[nH]c2cc(/C=C/C(=O)NC3CCC(CCN4CCc5ccc(C#N)cc5CC4)CC3)ccc12 (configuration not stated)
inactive: inhibition [2] -1% | inhibition [3] -2% | outcome [5] | outcome [6] | outcome [7] | outcome [8]
active: growth inhibition [1] 59% | growth inhibition [4] 95%

O=C(Nc1cc(C(F)(F)F)ccc1-n1cncn1)C1(c2ccccc2)CC1
active: growth inhibition [1] 100% | growth inhibition [4] 100%
inactive: inhibition [2] 11% | inhibition [3] 3% | outcome [5] | outcome [6] | outcome [7] | outcome [8]

COc1cc(Cc2cnc(N)nc2N)cc(OCC(C)(C)C(=O)O)c1OC
active: growth inhibition [4] 89%
inactive: growth inhibition [1] -4% | inhibition [2] -3% | inhibition [3] -2% | outcome [5] | outcome [6] | outcome [7] | outcome [8]

CCOc1ccc2nc3cc(NC(=O)c4ccco4)ccc3c(N)c2c1
active: growth inhibition [1] 56% | growth inhibition [4] 101%
inactive: inhibition [2] 36% | inhibition [3] -1% | outcome [5] | outcome [6] | outcome [7] | outcome [8]

COc1cccc(NC(=O)Nc2cc(C)nc3ccccc23)c1
inactive: growth inhibition [1] 48% | inhibition [2] 2% | inhibition [3] -1% | outcome [5] | outcome [6] | outcome [7] | outcome [8]
active: growth inhibition [4] 100%

N#Cc1ccc(N[C@@H](CC2CCCCC2)C(=O)N[C@@H]2CCCc3ccccc32)c2ccccc12
inactive: inhibition [2] 12% | inhibition [3] -5% | outcome [5] | outcome [6] | outcome [7] | outcome [8]
active: growth inhibition [1] 99% | growth inhibition [4] 99%

NC(=O)c1cccc(C(=O)Nc2cccc(-c3cccc(-c4nc5ccccc5[nH]4)c3)c2)c1
inactive: inhibition [2] 32% | inhibition [3] 2% | outcome [5] | outcome [6] | outcome [7] | outcome [8]
active: growth inhibition [1] 78% | growth inhibition [4] 100%

CCCOc1ccc(N2C(N)=NC(N)=NC2(C)C)cc1
active: growth inhibition [4] 97%
inactive: growth inhibition [1] 2% | inhibition [2] 1% | inhibition [3] -6% | outcome [5] | outcome [6] | outcome [7] | outcome [8]

COc1ccc(CNCc2cccc(-c3cccc(-c4nc5ccc(F)cc5[nH]4)c3)c2)cc1
inactive: inhibition [2] 18% | inhibition [3] 5% | outcome [5] | outcome [6] | outcome [7] | outcome [8]
active: growth inhibition [1] 55% | growth inhibition [4] 100%

CN1CCC(N2CCN(c3ccc4c(=O)nc(CCc5cccc(F)c5F)n(CC(=O)N(C)Cc5ccc(-c6ccc(C(F)(F)F)cc6)cc5)c4n3)CC2)CC1
inactive: inhibition [2] 15% | inhibition [3] 2% | outcome [5] | outcome [6] | outcome [7] | outcome [8]
active: growth inhibition [1] 99% | growth inhibition [4] 100%

Cc1ccccc1-c1cc(=O)c2cc(NC(=O)c3cccs3)ccc2o1
inactive: inhibition [2] 22% | inhibition [3] -4% | outcome [5] | outcome [6] | outcome [7] | outcome [8]
active: growth inhibition [1] 95% | growth inhibition [4] 96%

CCN(CC)CCN(Cc1ccc(-c2ccc(C(F)(F)F)cc2)cc1)C(=O)Cn1c(CCc2cccc(F)c2F)c(C)c(=O)c2ccccc21
inactive: inhibition [3] 3% | outcome [5] | outcome [6] | outcome [7] | outcome [8]
active: growth inhibition [1] 52% | inhibition [2] 61% | growth inhibition [4] 87%

COc1cccc(OC2CCN(C(=O)c3ccc(-c4ccc(N5CCCC5=O)cc4C)cc3)CC2)c1
active: growth inhibition [1] 80% | growth inhibition [4] 85%
inactive: inhibition [2] 42% | inhibition [3] -3% | outcome [5] | outcome [6] | outcome [7] | outcome [8]

COc1ccc2nc(N3CCN(C(=O)OC(C)(C)C)CC3)nc(NCCCc3ccccc3)c2c1
active: growth inhibition [1] 95% | growth inhibition [4] 102%
inactive: inhibition [2] 9% | inhibition [3] -2% | outcome [5] | outcome [6] | outcome [7] | outcome [8]

CN(C)CCNCc1cccc(-c2ccc3c(Nc4cc(O)c(Cl)cc4F)ccnc3c2)c1
active: growth inhibition [1] 59% | growth inhibition [4] 99%
inactive: inhibition [2] 6% | inhibition [3] 3% | outcome [5] | outcome [6] | outcome [7] | outcome [8]

CCCC1N=C(N)N=C(N)N1c1cccc([N+](=O)[O-])c1 (configuration not stated)
inactive: growth inhibition [1] 1% | inhibition [2] -4% | inhibition [3] 3% | outcome [5] | outcome [6] | outcome [7] | outcome [8]
active: growth inhibition [4] 96%

O=C(Nc1cccc(N2CCC(NCc3cccnc3)CC2)c1)c1cccc(C(F)(F)F)c1
active: growth inhibition [4] 98%
inactive: growth inhibition [1] 2% | inhibition [2] 26% | inhibition [3] -3% | outcome [5] | outcome [6] | outcome [7] | outcome [8]

c1ccc2c(c1)CN(CC1CC1)CC1(CCN(Cc3c[nH]c4cnccc34)CC1)O2
inactive: growth inhibition [1] 14% | inhibition [2] 30% | inhibition [3] -1% | outcome [5] | outcome [6] | outcome [7] | outcome [8]
active: growth inhibition [4] 101%

Nc1cccc(CNCc2cccc(-c3cccc(-c4nc5ccc(F)cc5[nH]4)c3)c2)c1
active: growth inhibition [1] 82% | growth inhibition [4] 102%
inactive: inhibition [2] 5% | inhibition [3] -4% | outcome [5] | outcome [6] | outcome [7] | outcome [8]

Cn1nccc1C(=O)NCCNCc1cccc(-c2cccc(-c3nc4ccc(F)cc4[nH]3)c2)c1
active: growth inhibition [4] 100%
inactive: growth inhibition [1] 7% | inhibition [2] 38% | inhibition [3] 0% | outcome [5] | outcome [6] | outcome [7] | outcome [8]
